DT40 TDP1 CPT: growth inhibition of DT40 Tdp1-/-;hTDP1 cells with camptothecin (screen for TDP1 inhibitors) | chicken DT40 Tdp1-/-;hTDP1 cells + 20 nM CPT, ATP luminescence, 48 h | Potency, µM (titrated, usually from 46.2 µM), actives largely listed as inhibitors | hit rate 12% among 420,000; note: nearly all actives have a fitted effect of over 55% in size
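Cell growth measured by CellTiter-Glo luminescence after a minimum 48 h, 37 C compound exposure with 20 nM CPT in Tdp1-knockout DT40 cells stably expressing hTDP1, seeded 400/well; qHTS titration format.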
RORg inh: ROR gamma (mouse) transcription inhibition. P51450. Drosophila S2 Gal4-RORgamma UAS-luciferase reporter, 20 h. Potency, µM (highest dose often 53.6 µM), hits mostly inhibitors. hit rate 5.4% among 310,000; note: nearly all actives have a fitted effect of over 60% in size
Target sequence (P51450 whole entry, looked up, the tested form may be a part): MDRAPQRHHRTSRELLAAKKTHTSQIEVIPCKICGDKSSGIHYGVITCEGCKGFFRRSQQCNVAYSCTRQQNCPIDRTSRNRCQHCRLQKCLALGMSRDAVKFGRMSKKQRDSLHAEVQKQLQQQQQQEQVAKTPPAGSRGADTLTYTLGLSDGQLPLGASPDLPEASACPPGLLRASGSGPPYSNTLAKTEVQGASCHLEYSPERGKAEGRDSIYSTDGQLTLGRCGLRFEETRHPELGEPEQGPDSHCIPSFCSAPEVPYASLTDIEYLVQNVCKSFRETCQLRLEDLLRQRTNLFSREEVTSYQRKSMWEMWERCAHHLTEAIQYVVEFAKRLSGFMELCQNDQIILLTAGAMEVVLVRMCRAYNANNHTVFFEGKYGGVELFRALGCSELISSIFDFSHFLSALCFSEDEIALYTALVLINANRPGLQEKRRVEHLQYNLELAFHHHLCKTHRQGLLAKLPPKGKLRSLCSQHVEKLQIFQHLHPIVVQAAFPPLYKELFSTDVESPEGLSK
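Drosophila Schneider cells stably carrying a metallothionein-driven Gal4 DBD–ROR gamma fusion and a UAS-Photinus luciferase reporter were exposed to compound for 1 hr, then induced with copper sulfate (700 uM final) for 20 hr at ambient temperature before luminescence reading.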
Gal4-VP16 FLuc: counter-screen for ROR gamma inhibitors: Gal4-VP16 reporter | AID 2546 | hit rate 3.5% among 310,000 | Drosophila S2 Gal4-VP16 UAS-luciferase, luminescence, 20 h | Potency, µM (top dose mostly 53.6 µM), most hits filed as inhibitors;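 note: Gal4-VP16 expression switched on by copper sulfate through the metallothionein promoter; nearly all actives have a fitted effect of over 50% in size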
DT40 TDP1 no CPT: qHTS for Inhibitors of human tyrosyl-DNA phosphodiesterase 1 (TDP1): qHTS in cells in absence of CPT; DT40 Tdp1-/- hTDP1 cells, no CPT, ATP luminescence, 48 h; hit rate 15% among 420,000; Potency, µM (series often up to 46.2 µM), actives largely listed as inhibitors; AID 686978, 2013; note: nearly all actives have a fitted effect of over 55% in size
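Luminescent ATP content (CellTiter-Glo) served as the growth readout. Knockout chicken DT40 cells expressing human TDP1 were exposed to compounds without camptothecin for a minimum 48 hr at 37 °C.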
TDP1 inh: inhibitors of human tyrosyl-DNA phosphodiesterase TDP1 | AID 485290 | hit rate 0.28% among 350,000 | recombinant TDP1, AlphaScreen DNA substrate cleavage | Potency, µM (highest dose often 130 µM), most hits filed as inhibitors | Q9NUW8; note: nearly all actives have a fitted effect of over 40% in size
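Tdp1 1 nM final; 15 min RT w/ cpd; substrate 15 nM, 5 min; beads 10 ug/ml, 10 min; AlphaScreen read. Neg ctrl: no enzyme.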
Large screens that a line does not name were inactive. Compounds with a hit are over-represented: about 19% of the library has one in this group of screens. Calls come from the whole dose curve; as a rule, active = well fitted curve in the direction sought with a large enough effect; inconclusive = small, poorly fitted or top-dose-only effect, or another doubt; inactive = no such curve, though single readings can be large; an effect the other way counts as inactive or inconclusive.

C=CCOc1ccc(C2C3=C(CCCC3=O)N(CC(=O)O)C3=C2C(=O)CCC3)cc1OCC	none
Cc1c(Cl)cccc1-n1ncc(C(=O)Nc2ccc(Br)cc2F)c1C1CCNCC1	DT40 TDP1 CPT 4.1µM, DT40 TDP1 no CPT 5.2µM (no result: RORg inh, Gal4-VP16 FLuc)
CN(CC(=O)Nc1cccc(S(=O)(=O)N2CCCC2)c1)Cc1ccccc1	DT40 TDP1 no CPT inconclusive (no result: RORg inh, Gal4-VP16 FLuc)
O=C1Nc2ccccc2O/C1=C\c1ccccc1	none (no result: TDP1 inh)
CC12CC3CC(C)(C1)CC(C(=O)NC(=S)N1CCCCC1)(C3)C2	DT40 TDP1 CPT inconclusive, RORg inh 0.45µM, Gal4-VP16 FLuc inconclusive, DT40 TDP1 no CPT inconclusive
Cc1ccc(-c2nn(C(C)(C)C)c3ncnc(NS(=O)(=O)c4ccc([N+](=O)[O-])cc4)c23)cc1	DT40 TDP1 CPT 21µM, RORg inh 13µM, DT40 TDP1 no CPT 18µM
CC(NC(=O)CSc1nnnn1C1CC1)c1ccccc1Br (stereo not given)	none (no result: RORg inh, Gal4-VP16 FLuc)
Cc1ccc(NC(=O)CCc2c[nH]c3ccccc23)nc1	DT40 TDP1 CPT 2.59µM, DT40 TDP1 no CPT 2.59µM
CCOC(=O)c1ccccc1NC(=O)C(=O)Nc1ccc2nc3n(c(=O)c2c1)CCCCC3	none (no result: RORg inh, Gal4-VP16 FLuc)
Cc1ccc(N(C)C(=O)c2cc(S(=O)(=O)N3CCc4ccccc43)cn2C)cc1	DT40 TDP1 CPT inconclusive, DT40 TDP1 no CPT inconclusive (no result: TDP1 inh)
O=C(NCCCN1CCCC1=O)c1cc(-c2cccnc2)nc2ccc(Cl)cc12	DT40 TDP1 CPT inconclusive
Cc1ccc(S(=O)(=O)NCCc2nnc3ccc(SCC(=O)Nc4nc5ccccc5s4)nn23)cc1	none (no result: DT40 TDP1 CPT, DT40 TDP1 no CPT)
Cn1cc(-c2cc3n(n2)CCC(=O)N3CCCC(=O)Nc2ccc(Cl)cc2)c2ccccc21	DT40 TDP1 CPT inconclusive, DT40 TDP1 no CPT inconclusive (no result: RORg inh, Gal4-VP16 FLuc)
CCOC1(OCC)C(c2ccc(N)cc2)C(C#N)(C#N)C1(OCC)OCC (stereo not given)	none
N#Cc1c(N)n(C2OC(CO)C(O)C2O)c2ncnc(N)c12 (stereo not given)	DT40 TDP1 CPT 0.016µM, DT40 TDP1 no CPT 0.021µM (no result: RORg inh, Gal4-VP16 FLuc, TDP1 inh)
Cc1ccc(OC(C)C(=O)N2CC(=O)Nc3ccccc32)cc1 (stereo not given)	none (no result: TDP1 inh)
CCOC(=O)CNC(c1ccccc1)c1cc(Br)ccc1NC(=O)c1ccc(Cl)cc1 (stereo not given)	DT40 TDP1 CPT 10.3µM, DT40 TDP1 no CPT 6.51µM (no result: RORg inh, Gal4-VP16 FLuc)
O=C(NCCc1ccc(Cl)cc1)c1ccc(CS(=O)Cc2ccc(Cl)cc2)o1 (stereo not given)	DT40 TDP1 CPT inconclusive
COCCNC(=O)c1ccc(Cl)c(S(=O)(=O)Nc2cccc(C)c2C)c1	none
CCCC[C@@H]1CN=C(N)N1CC(C)(C)C	DT40 TDP1 CPT inconclusive, DT40 TDP1 no CPT 23µM (no result: RORg inh, Gal4-VP16 FLuc, TDP1 inh)
Cc1ccc(S(=O)(=O)N2C[C@H]3[C@H]4C(=O)N(C5CCCCC5)C(=O)[C@H]4CC(=O)[C@H]3[C@@H]2c2cccc3ccccc23)cc1	none (no result: RORg inh, Gal4-VP16 FLuc, TDP1 inh)
CCOCCCNS(=O)(=O)c1ccccc1	none
NCC(c1ccc(Cl)cc1Cl)c1c[nH]c2ccccc12 (stereo not given)	DT40 TDP1 CPT 18.4µM, DT40 TDP1 no CPT 23.1µM (no result: TDP1 inh)
Cn1c(=O)c2sccc2n2c(CCCC(=O)Nc3ccccc3)nnc12	DT40 TDP1 no CPT inconclusive
COc1cc(C(=O)O/N=C2/C=C(C)C(=O)C=C2C)cc(OC)c1OC	DT40 TDP1 CPT 8.2µM, DT40 TDP1 no CPT 2.1µM
CCOC(=O)c1cc(=O)n(Cc2ccccc2C)c2ccccc12	DT40 TDP1 CPT inconclusive, RORg inh inconclusive
Cc1cc(Nc2nc3ccccc3c3nnc(C)n23)ccc1Br	DT40 TDP1 CPT inconclusive, DT40 TDP1 no CPT 18µM (no result: RORg inh, Gal4-VP16 FLuc)
CCCCn1c(SCC(N)=O)nc2c(sc3ccccc32)c1=O	DT40 TDP1 CPT inconclusive, DT40 TDP1 no CPT inconclusive

Screening data: PubChem, National Center for Advancing Translational Sciences (NCATS)
